Several values for one entry are separate records, joined by “and”; a condition that tells them apart may be missing. Identical values can stand only once. The source holds several records for some structures; these can differ, active in one and inactive in another. Activity calls are given as the source filed them. The calls were made as follows: active = hit-call score of the fitted dose curve at least 0.9, where 1 is the maximum; inactive = score below 0.9.
Key:
[1] = read-out: Thrombomodulin, THBD (gene 7056); experiment: BSK_CASM3C_Thrombomodulin: BioMAP Diversity Plus: CASM3C Assay for Thrombomodulin Biomarker Activity (AID 2283051); conditions: primary human coronary artery smooth muscle cells; actives raise or lower the signal;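 also: thrombomodulin protein level measured by ELISA 24 h after dosing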
[2] = read-out: Tissue Factor, F3 (gene 2152); experiment: BSK_CASM3C_TissueFactor: BioMAP Diversity Plus: CASM3C Assay for Tissue Factor Biomarker Activity (AID 2283052); conditions: primary human coronary artery smooth muscle cells; actives raise or lower the signal;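 also: cell surface tissue factor protein level read by ELISA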
[3] = read-out: Interferon-gamma inducible Protein 10 (IP10), CXCL10 (gene 3627); experiment: BSK_hDFCGF_IP10: BioMAP Diversity Plus: hDFCGF Assay for Interferon-gamma inducible Protein 10 (IP10) Biomarker Activity (AID 2283053); conditions: primary human foreskin fibroblasts; actives raise or lower the signal
Method in brief: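 Primary foreskin fibroblasts, human; 24 h compound exposure; IP-10 by ELISA; bidirectional fit vs DMSO.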

[4] = read-out: Urokinase-type plasminogen activator receptor (uPAR), PLAUR (gene 5329); experiment: BSK_CASM3C_uPAR: BioMAP Diversity Plus: CASM3C Assay for Urokinase-type plasminogen activator receptor (uPAR) Biomarker Activity (AID 2283054); conditions: primary human coronary artery smooth muscle cells; actives raise or lower the signal;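 also: cell-surface uPAR protein level quantified by ELISA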
[5] = read-out: Vascular cell adhesion molecule 1 (VCAM1), VCAM1 (gene 7412); experiment: BSK_CASM3C_VCAM1: BioMAP Diversity Plus: CASM3C Assay for Vascular cell adhesion molecule 1 (VCAM1) Biomarker Activity (AID 2283055); conditions: primary human coronary artery smooth muscle cells; actives raise or lower the signal;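 also: VCAM-1 protein level quantified by ELISA on the cells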
[6] = read-out: Collagen III, COL3A1 (gene 1281); experiment: BSK_hDFCGF_CollagenIII: BioMAP Diversity Plus: hDFCGF Assay for Collagen III Biomarker Activity (AID 2283056); conditions: primary human foreskin fibroblasts; actives raise or lower the signal
Method in brief: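 hDFCGF primary human dermal fibroblasts; 24 h chemical exposure; collagen III by ELISA; bidirectional curve fit vs DMSO baseline (gain or loss of signal).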

[7] = read-out: Epidermal growth factor receptor (EGFR), EGFR (gene 1956); experiment: BSK_hDFCGF_EGFR: BioMAP Diversity Plus: hDFCGF Assay for Epidermal growth factor receptor (EGFR) Biomarker Activity (AID 2283057); conditions: primary human foreskin fibroblasts; actives raise or lower the signal
Method in brief: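 hDFCGF system, primary human foreskin fibroblasts; compound 24 h; EGFR measured by ELISA; DMSO = negative control/baseline; bidirectional fitting.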

[8] = read-out: Interleukin-8 (IL8), CXCL8 (gene 3576); experiment: BSK_hDFCGF_IL8: BioMAP Diversity Plus: hDFCGF Assay for Interleukin-8 (IL8) Biomarker Activity (AID 2283058); conditions: primary human foreskin fibroblasts; actives raise or lower the signal
Method in brief: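 ELISA read-out of IL-8 from primary human foreskin fibroblast cultures taken 24 h after dosing; values are bidirectional fits relative to DMSO vehicle.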

[9] = BSK_hDFCGF_Proliferation: Cell Proliferation Assessment in the BioMAP Diversity Plus: hDFCGF Assay (AID 2283059); conditions: primary human foreskin fibroblasts;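 also: curves fitted for both rise and fall of signal versus DMSO baseline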
Method in brief: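 Total protein read at 560 nm after 0.1% SRB staining of TCA-fixed human skin fibroblasts, […]. Activity is fitted in both directions relative to DMSO as baseline.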

[10] = read-out: Macrophage colony-stimulating factor (MCSF), CSF1 (gene 1435); experiment: BSK_hDFCGF_MCSF: BioMAP Diversity Plus: hDFCGF Assay for Macrophage colony-stimulating factor (MCSF) Biomarker Activity (AID 2283060); conditions: primary human foreskin fibroblasts; actives raise or lower the signal
Method in brief: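 ELISA read-out of M-CSF in human dermal foreskin fibroblast cultures, 24 h after chemical dosing; gain or loss of signal fitted bidirectionally relative to DMSO baseline.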

Measured: AC50

O=C(O)C(F)(F)OC(F)(F)C(F)(F)OC(F)(F)C(F)(F)C(F)(F)C(F)(F)F
active: [3] 15.6 µM and 18.7 µM | [6] 22.3 µM and 29.2 µM | [10] 6.97 µM and 30 µM
inactive: all other assays above

C=C(C)C(N)=O
inactive: all assays above

OCC(F)(OC(F)(F)C(F)(OC(F)(F)C(F)(F)C(F)(F)F)C(F)(F)F)C(F)(F)F (centres undefined)
active: [3] 2.4 µM and 2.74 µM | [6] 2.23 µM and 1.98 µM | [7] 5.4 µM | [8] 5.05 µM | [9] 4.48 µM and 4.13 µM | [10] 2.34 µM and 1.91 µM
inactive: [1] | [2] | [4] | [5] | [7] | [8]

CC(=O)c1ccc(C)cc1
inactive: all assays above

CC(C)CCCC(C)(C)O
inactive: all assays above

CC/C(=C(\c1ccccc1)c1ccc(OCCN(C)C)cc1)c1ccccc1
active: [1] 4.85 µM | [2] 13.7 µM | [3] 8.93 µM and 7.96 µM | [4] 25.9 µM and 14.2 µM | [5] 29 µM and 16.1 µM | [6] 9.76 µM and 7.96 µM | [8] 9.19 µM and 7.91 µM | [9] 5.05 µM and 314 nM | [10] 7.77 µM and 7.23 µM
inactive: [1] | [2] | [7]

C=C(C)C(=O)OCCC(F)(F)C(F)(F)C(F)(F)C(F)(F)C(F)(F)C(F)(F)C(F)(F)C(F)(F)F
inactive: all assays above

OCCN1CCOCC1
active: [2] 2.22 µM
inactive: all other assays above

CCCCCCCCCCCCS
inactive: [1] | [2] | [7]
active: [3] 11.3 µM | [4] 30.3 µM | [5] 6.76 µM | [6] 7.78 µM | [8] 20 µM | [9] 3.2 µM | [10] 9.73 µM

CCn1cc(C(=O)O)c(=O)c2ccc(C)nc21
inactive: all assays above

C=CC(=O)OCC(CO)(COC(=O)C=C)COC(=O)C=C
inactive: [7]
active: [1] 4.58 µM | [2] 1.25 µM | [3] 0.016 µM | [4] 0.501 µM | [5] 0.206 µM | [6] 0.016 µM | [8] 3.97 µM | [9] 0.016 µM | [10] 0.0377 µM

O=C(O)C(F)(F)C(F)(F)C(F)(F)C(F)(F)C(F)(F)C(F)(F)C(F)(F)C(F)F
active: [6] 10.7 µM
inactive: [1] | [2] | [3] | [4] | [5] | [6] | [7] | [8] | [9] | [10]

CCCCOCCOCCO
inactive: all assays above

O=S1(=O)CC(Cl)(Cl)C(Cl)(Cl)C1
active: [1] 7.52 µM | [2] 2.07 µM | [3] 0.961 µM | [4] 1.05 µM | [5] 0.93 µM | [6] 1.35 µM | [9] 0.016 µM | [10] 0.71 µM
inactive: [7] | [8]

C#C[C@]1(O)CC[C@H]2[C@@H]3CCc4cc(O)ccc4[C@H]3CC[C@@]21C
active: [9] 7.35 µM
inactive: all other assays above

C=C1CC/C=C(\C)CC[C@@H]2[C@@H]1CC2(C)C
inactive: [1] | [2] | [4] | [7]
active: [3] 30.1 µM | [5] 29 µM | [6] 13.5 µM | [8] 33.9 µM | [9] 6.82 µM | [10] 24.5 µM

CC1(C)[C@H](C=C(Cl)Cl)[C@H]1C(=O)OCc1cccc(Oc2ccccc2)c1
inactive: all assays above

O=C(c1ccc(OCCN2CCCCC2)cc1)c1c(-c2ccc(O)cc2)sc2cc(O)ccc12
active: [3] 32.2 µM | [4] 33.4 µM | [6] 14.8 µM | [7] 9.63 µM | [8] 33.7 µM | [9] 7.34 µM
inactive: [1] | [2] | [5]

CCCO[Si](OCCC)(OCCC)OCCC
active: [9] 31.1 µM and 25.8 µM
inactive: all other assays above

COc1ccccc1NC(=O)CC(C)=O
inactive: all assays above

O=S(=O)(O)C(F)(F)C(F)(F)OC(F)(F)C(F)(F)F
inactive: all assays above

C[C@]12CC[C@@H]3c4ccc(O)cc4CC[C@H]3[C@@H]1CC[C@@H]2O
active: [6] 20 µM | [9] 22.8 µM
inactive: all other assays above

Reference: PubChem BioAssay (EPA / NIEHS)
